Test results as given in PubChem BioAssay AID588342 (National Center for Advancing Translational Sciences (NCATS), 2011).
Hit rate of the full screen: of about 360,000 compounds, about 25,000 (6.9%) were called active. Inconclusive results (about 9%) are left out. Calls come from the whole dose curve; as a rule, active = well fitted inhibition curve with a large enough effect; inconclusive = small, poorly fitted or top-dose-only effect; inactive = flat fitted curve, though single readings scatter. The list comes from a sample in which actives are over-represented; it also holds similar structures and randomly drawn compounds.

What follows are compounds tested against Luciferin 4-monooxygenase (Photinus pyralis) (UniProt P08659) (assay: qHTS profiling assay for firefly luciferase inhibitor/activator using purifed enzyme and Km concentrations of substrates (counterscreen for miR-21 project)). Conditions: purified FLuc, luminescence inhibition; series mostly up to 57.5 µM; activity change, negative = inhibition: at the top concentration.
Outline: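 Purified P. pyralis luciferase (10nM final) with 10uM D-luciferin and 10uM ATP (Km levels) in 50mM Tris acetate pH 7.5, 10mM Mg acetate, 0.01% Tween-20, 0.05% BSA; qHTS 6-point titration, ~60 µM downward; luminescence read.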
Note: nearly all actives have a fitted effect of over 55% in size.
Potency is the fitted concentration of half-maximal effect.
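Throughout, for activity change, negative = inhibition: plate controls were vehicle for no effect and reference inhibitor for full effect.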

Chain of Luciferin 4-monooxygenase (Photinus pyralis) (P08659 whole entry, looked up): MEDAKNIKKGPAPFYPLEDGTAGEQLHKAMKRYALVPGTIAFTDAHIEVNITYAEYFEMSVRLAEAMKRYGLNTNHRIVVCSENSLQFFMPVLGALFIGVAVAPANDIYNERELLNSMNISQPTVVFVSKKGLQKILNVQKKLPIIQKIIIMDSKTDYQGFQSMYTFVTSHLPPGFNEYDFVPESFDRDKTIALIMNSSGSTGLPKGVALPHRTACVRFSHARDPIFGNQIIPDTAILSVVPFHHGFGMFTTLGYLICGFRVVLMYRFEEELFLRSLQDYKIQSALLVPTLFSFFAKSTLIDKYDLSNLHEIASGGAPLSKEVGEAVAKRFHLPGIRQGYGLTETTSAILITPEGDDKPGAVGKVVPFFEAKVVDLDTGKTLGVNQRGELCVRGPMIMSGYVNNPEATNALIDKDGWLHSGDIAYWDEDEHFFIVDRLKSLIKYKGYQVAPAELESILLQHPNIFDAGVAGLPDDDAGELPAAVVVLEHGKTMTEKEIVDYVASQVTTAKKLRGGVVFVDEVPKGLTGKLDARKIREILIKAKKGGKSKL

Row | Structure (SMILES) | activity change, negative = inhibition | Potency
1 | COc1ccc(S(=O)(=O)NCCCCOc2ccc(Cl)cc2)cc1 | -0.503% (inactive) | 
2 | COc1ccc(CCc2nc(-c3cccs3)no2)cc1 |  | 19 µM (active)
3 | O=C(NCc1ccccc1)c1cc(-c2cccc(Cl)c2)on1 | 2.29% (inactive) | 
4 | COC(=O)CCc1sc(Nc2ccc(Br)cc2)nc1-c1ccc(OC)cc1 | 1.08% (inactive) | 
5 | COc1cc(OC)cc(C(=O)Nc2ccc3nc(Nc4cccc(C(F)(F)F)c4)cc(C)c3c2)c1 | -0.831% (inactive) | 
6 | COc1ccccc1CNC(=O)CCn1c(=O)c2ccccc2n(CC(=O)Nc2ccc(Br)cc2F)c1=O | -1.36% (inactive) | 
7 | Cc1cccc(NC(=O)C2CCCN2S(=O)(=O)c2cccc3nsnc23)c1C (stereo not given) | -1.86% (inactive) | 
8 | Cc1ccc(/C=N/NC(=O)COc2ccccc2-c2ccccc2)cc1 | 4.74% (inactive) | 
9 | O=C(CSc1nnc(SCc2ccc(F)cc2)s1)Nc1ccc(C(=O)O)cc1 |  | 5.36 µM (active)
10 | CCCCN(C(=O)c1ccc2ccccc2c1)c1c(N)n(CCCC)c(=O)[nH]c1=O | -2.3% (inactive) | 
11 | COc1ccc(-c2cc(C(=O)NCCCn3ccnc3)no2)cc1 | -16.1% (inactive) | 
12 | COc1ccc2nc(Nc3nc(-c4cc5ccccc5oc4=O)cs3)sc2c1 |  | 0.849 µM (active)
13 | CC(NC(=O)CCc1cn(Cc2ccccc2Cl)c2ccccc12)c1ccccc1 (stereo not given) | 6.58% (inactive) | 
14 | O=C(CSc1nnc(CNC(=O)c2ccccc2)n1-c1ccc(F)cc1)Nc1ccccc1F | -5.85% (inactive) | 
15 | CC(C)(C)c1ccc(C(=O)NCC(c2ccco2)S(=O)(=O)c2ccc(F)cc2)cc1 (stereo not given) | 0.828% (inactive) | 
16 | C=CCn1c(SCC(N)=O)nnc1-c1cc2c(s1)CCC(CC)C2 (stereo not given) |  | 7.57 µM (active)
17 | C/C(=N/NC(=O)C1COc2ccccc2O1)c1ccco1 (stereo not given) | 2.51% (inactive) | 
18 | COc1ccc(CNC(=O)c2cc3c(=O)[nH]c4ccccc4c3s2)cc1 | 0.566% (inactive) | 
19 | O=C(COC(=O)CNC(=O)c1ccco1)Nc1ccc(F)cc1 | -0.0434% (inactive) | 
20 | O=C(Nc1ccc(F)cc1F)c1cnn(-c2ccc(F)cc2)c1-n1cccc1 | 0.499% (inactive) | 
21 | CS(=O)(=O)N(CC(=O)N1CCOCC1)c1ccc2c3c(cccc13)CC2 | 3.63% (inactive) | 
22 | CCN(Cc1ccccc1)C(=O)c1cn(-c2cccc(OC)c2)c(=O)c2ccccc12 | -12% (inactive) | 

Row | Structure (SMILES) | activity change, negative = inhibition | Potency
23 | Cc1ccc(OCCSc2nc(C)c(Cc3ccccc3)c(=O)[nH]2)cc1 | -5.18% (inactive) | 
24 | Cc1cccc(-n2nc3c(c2NC(=O)c2cc4ccccc4o2)CS(=O)(=O)C3)c1 | -0.868% (inactive) | 
25 | COc1cc(Cl)c(C)cc1NC(=O)CN1CCCCCC1 | -4.1% (inactive) | 
26 | Cc1ccc2nc(Nc3ccccc3O)nc(-c3ccccc3)c2c1 | 5.48% (inactive) | 
27 | CC(C)Cn1c(N)c(C(=O)COC(=O)C2CCCN2C(=O)c2cccs2)c(=O)n(C)c1=O (stereo not given) | 2.54% (inactive) | 
28 | Cn1c(=O)[nH]c(=O)c2c1[nH]c(=S)n2Cc1ccccc1 | -1.53% (inactive) | 
29 | COc1ccc(-c2nnc(SC(C)C(=O)NC3CC3)o2)cc1 (stereo not given) | -9.71% (inactive) | 
30 | CCOC(=O)N1CCC(NC(=O)CCc2ccccc2)CC1 | 0.99% (inactive) | 
31 | Cc1ccc(NC(=O)c2ccccn2)cc1S(=O)(=O)N1CCOCC1 | -1.27% (inactive) | 
32 | CCOC(=O)N1CCC(NC(=O)c2cnn3ccccc23)CC1 | -0.69% (inactive) | 
33 | CCc1cccc(CC)c1NC(=O)Cn1c(=O)c(-c2cc(C)ccc2NC(C)=O)nc2ccccc21 | 3.12% (inactive) | 
34 | Cc1ccc(-c2cn3c(n2)sc2cc(C(=O)NCCCc4ccccc4)ccc23)cc1 | -7.52% (inactive) | 
35 | Cn1nc(C(C)(C)C)c(NC(=O)c2sccc2Cl)c1C(C)(C)C | -1.09% (inactive) | 
36 | COc1ccccc1-c1cc(C(F)(F)F)nc(S(=O)(=O)CCCC(=O)Nc2cc(C)ccc2O)n1 | 2.47% (inactive) | 
37 | COc1ccccc1N1CCN(CCCNC(=O)c2cnn(-c3ccccc3Cl)c2C2CCN(C(=O)OC(C)(C)C)CC2)CC1 | -6.1% (inactive) | 
38 | Cc1ccccc1Nc1nc(-c2cccnc2)cs1 |  | 6.01 µM (active)
39 | O=C(CN(C(=O)c1csnn1)c1cccc(Cl)c1)NC1CCCC1 | 0.359% (inactive) | 
40 | CCOc1ccc2nc(N(CCN(C)C)C(=O)c3ccc4ccccc4c3)sc2c1 | 0.783% (inactive) | 
41 | CCOC(=O)c1cnc(SCC(=O)Nc2cccc(OC)c2)nc1N | -2.7% (inactive) | 
42 | CCC(=O)N1c2ccccc2CC1C(=O)N1CCN(c2cccc(OC)c2)CC1 (stereo not given) | 1.83% (inactive) | 
43 | CSc1nc(-c2ccccc2Cl)nc2c1Cc1c(CO)cnc(C)c1O2 | -4.31% (inactive) | 
44 | CCOc1ncccc1C(=O)OCC(=O)N1c2ccccc2CC1C (stereo not given) | 4.23% (inactive) | 

Row | Structure (SMILES) | activity change, negative = inhibition | Potency
45 | CN(CC(=O)Nc1ccc(F)cc1)CC(=O)N1CCCCC1 | 13.3% (inactive) | 
46 | COC(=O)c1ccc(NC(=S)Nc2cccc(C)n2)cc1 | -0.516% (inactive) | 
47 | O=C(CSc1ncc(S(=O)(=O)c2ccc(Br)cc2)c(=O)[nH]1)Nc1ccc2c(c1)OCCO2 |  | 9.53 µM (active)
48 | O=C(Nc1ccc(NC(=O)c2cccs2)cc1)c1ccc2ccccc2c1 | -5.42% (inactive) | 
49 | Cc1cccc(N=Nc2c(C)[nH]n(-c3ccccc3)c2=O)c1 |  | 19 µM (active)
50 | Cc1ccc(NC(=O)C2CCN(S(=O)(=O)c3cc(-c4noc(C)n4)ccc3C)CC2)c(C)c1 | -1.93% (inactive) | 
51 | COc1ccc(NC(=S)SC)cc1OC | -3.07% (inactive) | 
52 | O=C(CN1CCOCC1)Nc1c(Cl)cc(Cl)cc1Cl | -0.972% (inactive) | 
53 | O=S(=O)(Nc1ccc2nc(N3CCOCC3)sc2c1)c1ccccc1 |  | 21.3 µM (active)
54 | CC(C)(C)c1ccc(/C=C/C(=O)NC2CCS(=O)(=O)C2)cc1 (stereo not given) | -16% (inactive) | 
55 | O=C(c1cc(-c2ccccc2O)on1)N1CCCC1 |  | 6.75 µM (active)
56 | CCn1c(SCC(=O)Nc2nccs2)nnc1-c1ccco1 | -1.53% (inactive) | 
57 | CCc1ccc(N(CC(=O)NCc2cccnc2)S(=O)(=O)c2ccccc2)cc1 |  | 0.135 µM (active)
58 | O=C(CN1CCN(C2CCS(=O)(=O)C2)CC1)N1N=C(c2ccc(Cl)cc2)CC1c1ccco1 (stereo not given) | 0.655% (inactive) | 
59 | O=C(N/N=C/c1ccc(O)c(O)c1)C1c2ccccc2Oc2ccccc21 | -0.323% (inactive) | 
60 | Cc1cccc(NC(=O)N2CCC(CN3CCc4ccccc4C3)CC2)c1C | -0.966% (inactive) | 
61 | COc1cccc(NC(=O)CN(C)C(=O)CSC(=S)N2CCCC2)c1 | 2.27% (inactive) | 
62 | O=C(c1ccc(F)cc1)N1CCC(n2nnc3ccccc32)CC1 |  | 2.69 µM (active)
63 | O=C(CCNC(=O)c1ccc(Br)cc1)NCCCc1ccccc1 | -3.03% (inactive) | 
64 | CCN(CC)S(=O)(=O)c1ccc(-c2cn3ccc(C)cc3n2)cc1 |  | 2.39 µM (active)
65 | COc1ccc(OC)c(CNC(=O)Cn2nc(C)c3c(C)n(-c4ccc(C)cc4)nc3c2=O)c1 | 1.75% (inactive) | 
